DAX1 inh-1 = NR0B1 (DAX1) inhibition | P51843 | HEK293 Gal4-DAX1 luciferase reporter, luminescence | inhibition, % at 6.75 µM | 340,000 compounds, 0.99% hits | AID 504766;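 active means inhibition above the mean over all tested compounds plus 3 SD, cut at about 4.2% in these data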;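 further: 0% = DAX1-transfected cells with DMSO and 100% = empty-vector control cells with DMSO; inhibition shows as a rise in luminescence from relieved DAX1 repression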
hgDAF-12 ag = hgDAF-12 agonism, primary luciferase screen | 370,000 compounds, 1.8% hits | HEK293 GAL4-hgDAF12 UAS-luciferase reporter, agonist luminescence; normalized to butyrate control | activation, % at 6.8 µM | AID 687014;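 active means activation above a cutoff set at the mean of all screened compounds plus 3 SD, cut at about 10% in these data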;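 further: 0% = DMSO wells and 100% = sodium butyrate wells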
DAX1 inh-2 = DAX1 (NR0B1) inhibition, primary screen; HEK293T StAR-luciferase reporter, SF-1/DAX-1 repression relief; inhibition, % at 6.8 µM; 370,000 compounds, 1.1% hits; AID 652010;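 active means inhibition above the mean over all tested compounds plus 3 SD, cut at about 3.6% in these data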;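 further: 0% = DAX-1 cells with DMSO and 100% = cells lacking DAX-1 with DMSO; higher inhibition means more luminescence from relief of DAX-1 repression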
hcDAF12 agonist = activates DAF-12 receptor from parasite H. contortus; AID 652067; activation, % at 6.8 µM; 370,000 compounds, 1.4% hits; HEK293 hcDAF-12 lit1-tk-luc reporter, luminescence; 0% DMSO, 100% Δ7-dafachronic acid;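 active means activation above the mean of all tested compounds plus 3 SD, cut at about 5.5% in these data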;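 further: 100% = response to 3 µM Δ7-dafachronic acid high control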
ssDAF12 agonist = activates DAF-12 receptor from parasite S. stercoralis. HEK293 ssDAF-12/GRIP1 lit1-tk-luc reporter, luminescence; % of 3 µM dafachronic acid response. activation, % at 6.8 µM. 370,000 compounds, 1% hits. AID 652126;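 active means activation above the mean over all tested compounds plus 3 SD, cut at about 0.9% in these data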;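 further: 0% = DMSO-only wells and 100% = 3 µM delta7-dafachronic acid wells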
Rev-erbA mod = Rev-erb alpha (human) modulation | 370,000 compounds, 0.79% hits | activity, % at 10 µM | Rev-erbα–FITC-DNA binding, fluorescence polarization, 90 min | P20393;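 active means activity above about 14%, limit read from the data; passing the limit was not always enough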;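 further: 0% = DMSO wells with 35 nM protein and 100% = DMSO wells with 750 nM protein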
Target sequence (P20393 whole entry, looked up): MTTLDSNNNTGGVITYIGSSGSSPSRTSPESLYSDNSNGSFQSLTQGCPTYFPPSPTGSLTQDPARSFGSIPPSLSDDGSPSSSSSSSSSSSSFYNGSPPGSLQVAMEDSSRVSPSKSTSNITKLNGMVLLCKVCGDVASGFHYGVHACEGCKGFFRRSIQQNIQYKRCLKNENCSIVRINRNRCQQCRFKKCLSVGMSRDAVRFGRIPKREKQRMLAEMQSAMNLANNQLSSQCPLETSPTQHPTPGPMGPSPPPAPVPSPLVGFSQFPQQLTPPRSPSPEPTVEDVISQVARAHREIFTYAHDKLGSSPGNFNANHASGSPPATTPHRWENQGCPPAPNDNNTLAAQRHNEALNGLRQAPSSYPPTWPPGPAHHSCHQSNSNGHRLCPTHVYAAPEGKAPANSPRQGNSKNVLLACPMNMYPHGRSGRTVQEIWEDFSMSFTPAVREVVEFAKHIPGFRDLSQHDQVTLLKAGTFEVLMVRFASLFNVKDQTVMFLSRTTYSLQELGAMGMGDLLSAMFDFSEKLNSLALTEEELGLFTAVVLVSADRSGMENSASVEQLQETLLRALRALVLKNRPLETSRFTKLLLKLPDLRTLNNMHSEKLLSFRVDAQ
LXRb hcDAF ctr = LXR-beta agonism as hcDAF-12 counter-screen; shares compounds with hcDAF12 agonist; HEK293 Gal4-LXR tk-luc reporter, luminescence, 24 h; normalized: DMSO 0%, positive control 100%; activation, % at 6.8 µM; 3,400 tested, under 10 active;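 active means mean percent activation of the reporter above a cutoff set as the average over tested compounds plus their standard deviation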
hcDAF12 ag = hcDAF-12 agonism, confirmation assay | shares compounds with hcDAF12 agonist | HEK293 hcDAF-12 lit1-tk-luc reporter, luminescence; % of Δ7-dafachronic acid response | activation, % at 6.8 µM | 3,400 compounds, 61% hits | AID 743032;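 active means mean activation across triplicate tests above the threshold derived from the earlier primary screen, cut at about 5.5% in these data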;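 further: 0% = DMSO only wells and 100% = 3 µM Δ7-dafachronic acid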
An asterisk follows results filed as active; . = not tested or not shown. An excerpt weighted towards active compounds, which were near 4.8% of everything screened.

SMILES	DAX1 inh-1	hgDAF-12 ag	DAX1 inh-2	hcDAF12 agonist	ssDAF12 agonist	Rev-erbA mod	LXRb hcDAF ctr	hcDAF12 ag
O=C(NN=C/C=C/c1ccco1)c1cc(-c2ccc(Cl)cc2)n[nH]1	.	1	-3	0	-1	1	.	.
COc1ccccc1C=NN=C1c2ccccc2-c2ccccc21	1	-1	-1	1	0	4	.	.
COC(=O)c1cccc(C(=O)Nc2ccc(C)cc2)n1	0	8	3	7.1*	1.0*	5	0	7.5*
Cc1ccccc1NC(=O)/C(C#N)=C/c1ccc[nH]1	0	5	2	11*	1	2	0	8.5*
CC(C)NC(=O)N[C@H]1C[C@@H]2O[C@H](CO)CC[C@@H]2O[C@@H]1CCc1ccc(-c2ccc(F)cc2)cc1	.	-2	-1	-1	-1	-3	.	.
COc1cc(/C=N/NC(=O)c2nnn(-c3nonc3N)c2C(C)C)ccc1O	0	12*	0	6.7*	-2	8	0	1
CN(C)S(=O)(=O)c1ccc2nc(COCc3nc4ccc(S(=O)(=O)N(C)C)cc4[nH]3)[nH]c2c1	.	2	.	3	-1	-1	.	.
CCn1nc2cc(C(=O)NCCc3cccs3)ccc2c1OC	4.6*	8	2	8.1*	0	-1	1	5.7*
CCC(C)c1ccc(NC(=O)NCc2cccnc2)cc1 (stereo not given)	0	-2	-1	0	-1	6	.	.
CC1(C)CC(=O)N(CC(=O)NCc2ccccc2)c2ccccc2S1(=O)=O	0	1	0	14*	-2	3	0	1
COc1ccc(/C=N\n2nnc3ccccc32)cc1	-4	8	4.2*	9.1*	0.9*	-17	1	7.7*
CCOCCCNC(=O)c1cc2c(=O)n3cccc(C)c3nc2s1	0	1	0	12*	0	-1	0	3
O=C(COC(=O)CCNS(=O)(=O)c1ccc(Cl)cc1)Nc1ccccc1OC(F)F	-1	2	-1	-2	-1	2	.	.
COC(=O)[C@H]1C[C@@]2(C)c3ccccc3N(C(=O)OC(C)(C)C)[C@H]2N1C(=O)OC(C)(C)C	.	0	-1	-1	0	0	.	.
Cc1ccc(OCCN2C(=O)c3ccccc3C2=O)cc1	0	2	0	0	-1	-1	.	.
CCC(C)c1ccccc1NC(=O)CN(C)CCOc1ccc(Cl)cc1 (stereo not given)	0	1	0	9.2*	-1	-3	0	0
COc1ccc(C2=NN(S(C)(=O)=O)C(c3ccc4nccnc4c3)C2)cc1 (stereo not given)	0	7	1	8.4*	1	3	0	4
c1ccc(NC2=Nc3ccccc3CS2)cc1	1	13*	1	7.2*	0	0	1	7.5*
CCOC(=O)C1=C(C(=O)OCC)C2N(Cc3ccc(C#N)cc3)c3ccccc3[C@@]23C[C@@H](C(=O)OC)N(S(=O)(=O)c2ccc(C#N)cc2)C3=N1 (stereo not given in full)	.	0	0	-1	-1	8	.	.
CC(C)[C@@H]1OC(=O)[C@@H]2CCCN2C(=O)[C@H](C)OC(=O)[C@H](C)[C@@H](C(C)C)NC(=O)[C@@H]2CCCN2C(=O)[C@H]([C@H](C)Cc2ccccc2)NC(=O)[C@@H]2CCCN2C(=O)[C@@H](C(C)C)N(C)C1=O	.	1	.	-2	-2	-4	.	.
NS(=O)(=O)c1ccc(NC(=O)CSc2nnc(-c3cccs3)o2)cc1	.	4	-2	0	-1	-4	.	.
CCOC(=O)C(=O)Nc1ccc2c(c1)OCO2	-1	1	0	0	-1	-1	.	.
CCC(=O)Nc1sc(C(=O)OC)c(C)c1C(=O)OC	-1	1	0	0	-1	-3	.	.
O=C([C@@H]1C[C@H]1c1ccccc1)N1CCC(Oc2cccnc2)CC1	.	0	0	0	-1	3	.	.
Clc1ccc(OCCCCN2CCc3ccccc3C2)cc1	-1	8	0	10*	0	-6	0	3
SMILES	DAX1 inh-1	hgDAF-12 ag	DAX1 inh-2	hcDAF12 agonist	ssDAF12 agonist	Rev-erbA mod	LXRb hcDAF ctr	hcDAF12 ag
Fc1cccc(Cl)c1CSc1nnc2ccccn12	3	4	1	2	-1	1	.	.
Cc1ccc(C(=O)C2CC2)cc1C	-1	-1	-1	0	-1	-1	.	.
Cc1cccc(-c2cccc3c4c([nH]c23)[C@@H]2C[C@H](N(C)C(=S)Nc3ccc(C#N)cc3)[C@H]([C@H](C)O)CN2CC4)c1	.	0	0	1	-1	1	.	.
COC(=O)CC(=O)CSc1nc2c(cc1C#N)CCCCC2	2	11*	3	10*	0	2	0	4
COc1cccc(OCc2ccc(Cl)cc2)c1C#N	4.8*	12*	3	8.4*	1.7*	4	2	7.3*
CCS(=O)(=O)Nc1ccc(-c2nc3cccnc3s2)cc1	1	11*	3	6.9*	1	-9	2	7.7*
Cc1[nH]n(-c2ccccc2)c(=O)c1C(C[N+](=O)[O-])c1ccc(Cl)cc1 (stereo not given)	0	0	-1	6.9*	-1	-1	0	1
Cc1ccc(Nc2nc(N/N=C/c3c[nH]c4ccccc34)nc(N3CCOCC3)n2)cc1	-1	1	0	7.5*	1.1*	3	-1	-1
C/C(=N\NC(=O)c1ccccc1O)c1cccc(NC(=O)c2ccccc2)c1	3	9	0	7.0*	1.3*	3	0	5
COc1ccc(NC(=O)c2ccc3ccccc3n2)cc1S(=O)(=O)N1CCCCC1	1	5	2	8.9*	0	-7	0	4
Clc1ccc2nc(CSc3nncn3-c3ccccc3)cn2c1	0	-1	0	-2	-2	0	.	.
Cc1cc(CN(C)C(=O)c2ccc3nc(Cc4ccccc4F)oc3c2)n[nH]1	0	0	-1	-2	-1	4	.	.
Cc1ccc(N/N=C2\CS(=O)(=O)N(C)c3ccsc32)cc1	11*	8	1	10*	1.2*	-3	0	8.7*
Nc1cccc(-c2nc3ccccc3s2)c1	1	13*	3	12*	1.4*	3	1	6.4*
O=C(CSc1nc2ccccc2nc1N1CCOCC1)NCc1ccc(Cl)cc1Cl	.	2	-1	1	-2	8	.	.
CC(=O)c1cccc(NC(=O)C2CCCC2)c1	0	0	0	-1	-1	1	.	.

Compound activity deposited in PubChem BioAssay by several laboratories.
